# In PubChem BioAssay (EPA / NIEHS):
# The source made the active and inactive calls. The calls were made as follows: active = hit-call score of the fitted dose curve at least 0.9, where 1 is the maximum; inactive = score below 0.9.
# Read-out: growth arrest and DNA damage 45 (GADD45B), GADD45B (gene 4616)
# Assay: LTEA_HepaRG_GADD45B: Life Technologies and Expression Analysis (LTEA) Assay for growth arrest and DNA damage 45 (GADD45B) using HepaRG (AID 2283461)
# Settings: mRNA level, 48 h; actives raise or lower the signal
# Outline: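 Human HepaRG monolayers receive chemicals for 48 h at eight half-log concentrations, highest 100 uM, in 0.5% DMSO. Expression is measured by TaqMan qRT-PCR and normalized to ACTB, GAPDH and POLR2A.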
Compound,outcome,AC50
CC1=C2C[C@H]3[C@@H](CC=C4C[C@@H](O)CC[C@@]43C)[C@@H]2CC[C@]12O[C@@H]1C[C@H](C)CN[C@H]1[C@H]2C,inactive,
CC#Cc1cc(C)nc(Nc2ccccc2)n1,,19.2 µM (active)
CCC(C)(c1ccc(O)cc1)c1ccc(O)cc1,inactive,
Cc1ccccc1CO[C@@H]1C[C@@]2(C(C)C)CC[C@]1(C)O2,inactive,
CCC(=O)O[C@H]1CC[C@H]2[C@@H]3CCC4=CC(=O)CC[C@]4(C)[C@H]3CC[C@]12C,,0.101 µM (active)
Oc1ccc(Cl)cc1Cl,inactive,
CCCCCCCCCc1ccc(O)cc1,inactive,
ClC(Cl)=C(c1ccc(Cl)cc1)c1ccc(Cl)cc1,inactive,
O=S(=O)(O)C(F)(F)C(F)(F)C(F)(F)C(F)(F)C(F)(F)C(F)(F)F,inactive,
Cc1cc(O)ccc1Cl,inactive,
O=C(O)C(F)(F)C(F)(F)C(F)(F)C(F)(F)C(F)(F)C(F)(F)C(F)(F)C(F)(F)F,,16.8 µM (active)
COS(=O)(=O)OC,inactive,
N#Cc1ccc(N(CC(N)=O)CC(F)(F)F)cc1C(F)(F)F,inactive,
CCC(C)(CC)c1cc(NC(=O)c2c(OC)cccc2OC)on1,inactive,
O=C(N[C@H]1CN2CCC1CC2)c1cc2ccoc2cn1,inactive,
C1CC2OC2CC1C1CO1 (centres undefined),inactive,

Compound,outcome,AC50
O=S(=O)(O)C(F)(F)C(F)(F)C(F)(F)C(F)(F)F,inactive,
O=NN(c1ccccc1)c1ccccc1,inactive,
NS(=O)(=O)C(F)(F)C(F)(F)C(F)(F)C(F)(F)C(F)(F)C(F)(F)C(F)(F)C(F)(F)F,,20.9 µM (active)
CC(c1ccc(O)cc1)(c1ccc(O)cc1)c1ccc(O)cc1,,35.9 µM (active)
C=CC(N)=O,inactive,
Cc1cc2c3c(c1)C(c1ccccc1)=N[C@@H](NC(=O)c1ccncc1)C(=O)N3CC2,inactive,
CN(C)CCO,inactive,
Nn1cnnc1,inactive,
Cc1cc(-c2ccc(N)c(C)c2)ccc1N,,50 µM (active)
O=C(NC(=O)c1c(F)cccc1F)Nc1cc(Cl)c(OC(F)(F)C(F)F)c(Cl)c1,inactive,
CN(C)c1nc(=O)n(C2CCCCC2)c(=O)n1C,inactive,
O=C(O)C(F)(F)C(F)(F)C(F)(F)C(F)(F)C(F)(F)C(F)(F)C(F)(F)C(F)(F)C(F)(F)F,inactive,
c1cc2ccc3cccc4ccc(c1)c2c34,inactive,
C=CC(=O)NCNC(=O)C=C,,50 µM (active)
Clc1ccc(C(Cl)(Cl)Cl)cc1,inactive,
O=C(NC(=O)c1cc(F)c(F)cc1Cl)Nc1cc(F)ccc1N1CCC(C(=O)O)CC1,inactive,

# Read-out: ABC Transporter (ABCC3), ABCC3 (gene 8714)
# Assay: LTEA_HepaRG_ABCC3: Life Technologies and Expression Analysis (LTEA) Assay for ABC Transporter (ABCC3) using HepaRG (AID 2283462)
# Settings: mRNA level, 48 h; actives raise or lower the signal
# Outline: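 Transcriptional change of ABCC3 in HepaRG after 48 h treatment, determined by qRT-PCR normalized to endogenous controls. Concentrations spanned eight half-log steps to 100 uM in 0.5% DMSO.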
Compound,outcome,AC50
CC1=C2C[C@H]3[C@@H](CC=C4C[C@@H](O)CC[C@@]43C)[C@@H]2CC[C@]12O[C@@H]1C[C@H](C)CN[C@H]1[C@H]2C,inactive,
CC#Cc1cc(C)nc(Nc2ccccc2)n1,inactive,
CCC(C)(c1ccc(O)cc1)c1ccc(O)cc1,inactive,
Cc1ccccc1CO[C@@H]1C[C@@]2(C(C)C)CC[C@]1(C)O2,inactive,
CCC(=O)O[C@H]1CC[C@H]2[C@@H]3CCC4=CC(=O)CC[C@]4(C)[C@H]3CC[C@]12C,inactive,
Oc1ccc(Cl)cc1Cl,inactive,
CCCCCCCCCc1ccc(O)cc1,inactive,
ClC(Cl)=C(c1ccc(Cl)cc1)c1ccc(Cl)cc1,inactive,
O=S(=O)(O)C(F)(F)C(F)(F)C(F)(F)C(F)(F)C(F)(F)C(F)(F)F,inactive,
Cc1cc(O)ccc1Cl,inactive,
O=C(O)C(F)(F)C(F)(F)C(F)(F)C(F)(F)C(F)(F)C(F)(F)C(F)(F)C(F)(F)F,inactive,
COS(=O)(=O)OC,inactive,
N#Cc1ccc(N(CC(N)=O)CC(F)(F)F)cc1C(F)(F)F,inactive,
CCC(C)(CC)c1cc(NC(=O)c2c(OC)cccc2OC)on1,inactive,
O=C(N[C@H]1CN2CCC1CC2)c1cc2ccoc2cn1,inactive,
C1CC2OC2CC1C1CO1 (centres undefined),inactive,

Compound,outcome,AC50
O=S(=O)(O)C(F)(F)C(F)(F)C(F)(F)C(F)(F)F,inactive,
O=NN(c1ccccc1)c1ccccc1,inactive,
NS(=O)(=O)C(F)(F)C(F)(F)C(F)(F)C(F)(F)C(F)(F)C(F)(F)C(F)(F)C(F)(F)F,,12.5 µM (active)
CC(c1ccc(O)cc1)(c1ccc(O)cc1)c1ccc(O)cc1,inactive,
C=CC(N)=O,inactive,
Cc1cc2c3c(c1)C(c1ccccc1)=N[C@@H](NC(=O)c1ccncc1)C(=O)N3CC2,inactive,
CN(C)CCO,inactive,
Nn1cnnc1,inactive,
Cc1cc(-c2ccc(N)c(C)c2)ccc1N,inactive,
O=C(NC(=O)c1c(F)cccc1F)Nc1cc(Cl)c(OC(F)(F)C(F)F)c(Cl)c1,inactive,
CN(C)c1nc(=O)n(C2CCCCC2)c(=O)n1C,inactive,
O=C(O)C(F)(F)C(F)(F)C(F)(F)C(F)(F)C(F)(F)C(F)(F)C(F)(F)C(F)(F)C(F)(F)F,,88.5 µM (active)
c1cc2ccc3cccc4ccc(c1)c2c34,inactive,
C=CC(=O)NCNC(=O)C=C,inactive,
Clc1ccc(C(Cl)(Cl)Cl)cc1,inactive,
O=C(NC(=O)c1cc(F)c(F)cc1Cl)Nc1cc(F)ccc1N1CCC(C(=O)O)CC1,inactive,
